Where “and” joins values, the source holds several entries; their conditions need not be identical. Equal entries are not always repeated. Records with an inconclusive call do not appear. A number with no mark means an inactive call. Calls of active or inactive are those of the source. Calls come from the whole dose curve; as a rule, active = well fitted curve in the direction sought with a large enough effect; inconclusive = small, poorly fitted or top-dose-only effect, or another doubt; inactive = no such curve, though single readings can be large; an effect the other way counts as inactive or inconclusive.

Assay [1] addresses Cytochrome P450 3A7 (Homo sapiens) (UniProt P24462). Put plainly: Cytochrome P450 family 3 subfamily A member 7 (CYP3A7) small molecule antagonists: luciferase biochemical qHTS assay (AID 1963596). For activity change, negative = inhibition: % is set by controls: 0 for no effect and ±100 for the full control effect. Note: nearly all actives have a fitted effect of over 40% in size. The method, boiled down: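 Luminescence from luciferin released by CYP3A7 from a proluciferin substrate, read 20 min after detection reagent. Compound and enzyme-substrate mix sat 10 min before NADPH regeneration solution; reaction ran 1 h at room temperature.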
For orientation: In qHTS, concentration-response curves come from the screen itself.

The nature of assay [2]: Viability qHTS for spleen associated tyrosine kinase inhibitor (SYKi) naive MV4-11 cells (AID 1963823). Note: nearly all actives have a fitted effect of over 40% in size. The procedure, abridged: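 Viability of MV4-11 AML cells lacking prior SYK inhibitor exposure is scored by CellTiter-Glo luminescence following 72 hr compound incubation at 37 C, 5% CO2, seeded at 500 cells per well.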
A short description of assay [3]: Viability qHTS for spleen associated tyrosine kinase inhibitor (SYKi) drug resistant MV4-11 cells (AID 1963824). Note: nearly all actives have a fitted effect of over 35% in size. The procedure, abridged: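 SYK-inhibitor-resistant MV4-11 AML cells were seeded at 500 per well onto compound and cultured 72 hours (37 °C, 5% CO2). CellTiter-Glo was then added, and after 10 min at room temperature, luminescence gave viability.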
Assay [4] can be described thus: Quantitative highthroughput screen to assess conditional lethalithy of NOMO1 cells grown in RPMI1640 with untreated serum (RPMI+s) (AID 1963876).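 For Viability: 100% = DMSO wells and 0% = empty wells without cells.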 Note: nearly all actives have a fitted effect of over 35% in size. The procedure, abridged:
(§1)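 Each medium arm—HPLM with 10% dialyzed FBS, or RPMI1640 with 5 mM glucose and 10% untreated or dialyzed FBS—was screened against an 11-point, 3-fold compound titration for 48 h at 37 °C, with CellTiter-Glo luminescence as endpoint.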

A short description of assay [5]: Quantitative highthroughput screen to assess conditional lethalithy of NOMO1 cells grown in RPMI1640 with dialyzed fetal bovine serum (RPMI+ds) (AID 1963877).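 For Viability: series mostly up to about 46 µM; 100% = DMSO control wells and 0% = empty wells.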 Note: nearly all actives have a fitted effect of over 30% in size. The procedure, abridged:
as §1

Assay [6] in a line: Quantitative highthroughput screen to assess conditional lethalithy of NOMO1 cells grown in Human Plasma-Like Medium with dialyzed fetal bovine serum (HPLM+ds) (AID 1963878).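 For Viability: 100% = DMSO wells and 0% = empty wells on each plate.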 Note: nearly all actives have a fitted effect of over 35% in size. The procedure, abridged:
as §1

Assay [7] can be described thus: Quantitative highthroughput screen to assess conditional lethalithy of P12 Ichikawa cells grown in Human Plasma-Like Medium with dialyzed fetal bovine serum (HPLM+ds) (AID 1963879). For Viability: series mostly up to about 46 µM. Note: nearly all actives have a fitted effect of over 35% in size. The settings on record: Potency: viability. The procedure, abridged: as §1
Assay [8] is described as follows: Quantitative highthroughput screen to assess conditional lethalithy of P12 Ichikawa cells grown in RPMI1640 with dialyzed fetal bovine serum (RPMI+ds) (AID 1963880).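 For Viability: 100% = DMSO wells and 0% = empty wells on each plate.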 Note: nearly all actives have a fitted effect of over 35% in size. The settings on record: Potency: P12-Ichikawa viability. The procedure, abridged: as §1
Assay [9] is described as follows: Quantitative highthroughput screen to assess conditional lethalithy of P12 Ichikawa cells grown in RPMI1640 with untreated serum (RPMI+s) (AID 1963881).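 For Viability: series mostly up to about 46 µM; 100% = DMSO wells and 0% = empty wells without cells.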 Note: nearly all actives have a fitted effect of over 35% in size. The settings on record: Potency: viability. The method, boiled down: as §1
Assay [10] in a line: Quantitative highthroughput screen to assess conditional lethalithy of SEM cells grown in Human Plasma-Like Medium with dialyzed fetal bovine serum (HPLM+ds) (AID 1963882). For Viability: series mostly up to about 46 µM. Note: nearly all actives have a fitted effect of over 35% in size. The method, boiled down: as §1
The nature of assay [11]: Quantitative highthroughput screen to assess conditional lethalithy of SEM cells grown in RPMI1640 with unreated serum (RPMI+s) (AID 1963883).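 For Viability: 100% = DMSO wells and 0% = empty wells without cells.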 Note: nearly all actives have a fitted effect of over 35% in size. The method, boiled down:
as §1

Assay [12] can be described thus: Quantitative highthroughput screen to assess conditional lethalithy of SEM cells grown in RPMI1640 with dialyzed fetal bovine serum (RPMI+ds) (AID 1963884).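 For Viability: series mostly up to about 46 µM; 100% = DMSO control wells and 0% = empty wells without cells.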 Note: nearly all actives have a fitted effect of over 35% in size. The procedure, abridged: as §1
Assay [13] is described as follows: Cellular viability qHTS for adrenocortical cancer (ACC) cell line SW-13 (AID 1963989).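 For activity (max response): cells grown in serum-free medium with ITS supplement; % is set by controls: 0 for no effect and ±100 for the full control effect.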 Note: nearly all actives have a fitted effect of over 65% in size. Particulars: SW-13 ACC cells viability, CellTiter-Glo, 48 h; activity (max response): stronger effect = lower value. The procedure, abridged:
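Here, serum-free SW-13 cultures were dosed up to 46 uM. Following 48 h, ATP-dependent luminescence (CellTiter-Glo) reported viable cells, and logistic modeling produced IC50 values.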

Assay [14] in a line: Cellular viability qHTS for adrenocortical cancer (ACC) cell line NCI-H295R (AID 1963990). Note: nearly all actives have a fitted effect of over 60% in size. The procedure, abridged: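 Viability of NCI-H295R after 48 h of treatment (final up to 46 uM) measured through cellular ATP luminescence.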
Potency is the fitted concentration of half-maximal effect.

Chain of Cytochrome P450 3A7 (Homo sapiens) (P24462 whole entry, looked up): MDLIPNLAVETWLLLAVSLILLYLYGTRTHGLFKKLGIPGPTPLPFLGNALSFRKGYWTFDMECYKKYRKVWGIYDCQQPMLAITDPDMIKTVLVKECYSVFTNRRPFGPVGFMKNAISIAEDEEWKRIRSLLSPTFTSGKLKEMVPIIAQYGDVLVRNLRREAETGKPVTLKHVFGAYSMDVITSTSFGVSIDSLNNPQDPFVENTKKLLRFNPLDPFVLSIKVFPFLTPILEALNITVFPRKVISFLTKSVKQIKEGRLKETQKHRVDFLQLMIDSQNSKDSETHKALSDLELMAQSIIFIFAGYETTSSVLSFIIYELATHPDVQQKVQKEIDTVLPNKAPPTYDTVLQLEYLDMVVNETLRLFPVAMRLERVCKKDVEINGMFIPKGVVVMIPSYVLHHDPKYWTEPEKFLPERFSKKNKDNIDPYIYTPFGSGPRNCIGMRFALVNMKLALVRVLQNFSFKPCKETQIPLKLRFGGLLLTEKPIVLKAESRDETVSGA

For `O=C(Cc1ccc(-c2ccccc2)cc1)NC1CCC1`, the Potency entry in assay [1], in assay [2] and in assay [3] was “inactive” each time.

Consider `FC(F)(F)Oc1ccc(-c2ccc3nnc(C(F)(F)F)n3c2)cc1`, for which the Potency result in [1], in [2] and in [3] was “inactive” throughout.

As to `CC(=O)N1CCN(NC(=O)c2ccc(F)cc2)CC1`, the Potency entry in assay [1], in [2] and in assay [3] was “inactive” each time.

In the case of `COc1cc(Nc2c(C#N)cnc3cc(OCCCN4CCN(C)CC4)c(OC)cc23)c(Cl)cc1Cl`, the Potency in assay [1] is 15.5 µM (active); in assay [2] it was 944 nM (active) and 1.3 µM (active) and 1.18 µM (active); in assay [3] it was 944 nM (active) and 1.16 µM (active) and 590 nM (active); in assay [4] it was 7.43 µM (active); in assay [5] it was 8.33 µM (active); in assay [6], 3.72 µM (active). Also, the Potency in [7] is 3.72 µM (active); in assay [8], 5.26 µM (active); in [9], 4.69 µM (active); in assay [10] it was 1.66 µM (active); in [11] it was 1.87 µM (active); in [12], 2.35 µM (active). Further, the Potency in assay [13] is 4.61 µM (active) and 2 µM (active); in assay [14] it was 4.61 µM (active) and 3.55 µM (active).

On to `CN(c1ccc(NC(=O)Nc2ccccc2)cc1)S(=O)(=O)c1cnn(-c2ccc(F)cc2)c1`, for which the Potency result in assay [1] is “inactive”. The Potency in assay [2] was 16.4 µM (active); in [3] it was 23.1 µM (active).

As to `CC(C)(C)NCc1cc(Nc2ccnc3cc(Cl)ccc23)c2c(c1O)CCCC2`, the activity change, negative = inhibition in assay [1] is -5.38% [at 11.5 µM]. The viability (% of control) in assay [2] was 90.1% [at 0.588 µM]. In addition, the viability, % of control in assay [3] was 102% [at 0.588 µM].

As for `O=C(c1ccc(F)cc1)C1CCN(CCn2c(=O)nc3n(c2=O)CCCC3)CC1`, the Potency entry in assay [1], in [2] and in assay [3] was “inactive” each time.

For `CC(C)(C)OC(=O)N1CCC(OCc2nc(-c3ccncc3)no2)CC1`, the Potency entry in assay [1], in [2] and in assay [3] was “inactive” each time.

Take `CCc1cc(CN2CC(C(=O)O)C2)sc1-c1noc(-c2ccc(Oc3ccccc3)cc2)n1`: the Potency result in [1], in assay [2] and in assay [3] was “inactive” in each case.

As for `FC1(F)C(F)(F)C(F)(F)C2(F)C(F)(F)C(F)(F)C(F)(F)C(F)(F)C2(F)C1(F)F` (stereo not drawn), the Potency entry in assay [1], in assay [2] and in [3] was “inactive” each time.

Regarding `O=C(O)[C@@H]1C[C@H]2C[C@@H](CCc3nn[nH]n3)CC[C@H]2CN1`, the Potency result in [1], in assay [2] and in assay [3] was “inactive” in each case.

On to `O=C(Cn1c2ccccc2c2nc3n(c(=O)c21)CCS3)N1CCCC1`, for which the Potency entry in [1], in assay [2] and in [3] was “inactive” each time.

`COC(=O)c1cc(Br)cnc1N1CCC(NC2CCCCC2)C(O)C1` (stereo not drawn): the Potency result in [1], in [2] and in assay [3] was “inactive” in each case.

For the compound `COc1ccc(-c2ccc(-c3cn(C(=O)N4CCCCC4c4ccccc4)nn3)cc2)cc1` (stereo not drawn), the Potency result in assay [1] and in assay [2] was “inactive” each time. In addition, the Potency in assay [3] is 0.517 µM (active).

As for `O=C(Nc1nnc(-c2ccc3c(c2)OCCO3)o1)C1CCCCC1`, the Potency result in assay [1], in [2] and in [3] was “inactive” throughout.

Regarding `COC(=O)C1=C(C)NC(C)=C(C(=O)OCCN2CCN(C(c3ccccc3)c3ccccc3)CC2)C1c1cccc([N+](=O)[O-])c1` (stereo not drawn), the Potency result in [1], in assay [4], in assay [5], in assay [6], in assay [7] and in [8] was “inactive” in each case. Besides, the Potency entry in assay [9], in [10], in assay [11] and in assay [12] was “inactive” in each case. For the same compound, the Potency is 11.9 µM (active) in assay [2], 6.68 µM (active) in assay [3], 4.47 µM (active) in assay [13] and 3.98 µM (active) in [14].

Turning to `CC1(C)Oc2ncnc(N)c2N=C1c1ccc(C2CCC(CC(=O)O)CC2)cc1` (stereo not drawn), the Potency result in [1], in [2] and in assay [3] was “inactive” throughout.

On to `CCCCOC(=O)NC(=O)C1c2ccccc2Oc2ccccc21`, for which the Potency result in assay [1], in assay [2] and in [3] was “inactive” each time.

Consider `Cn1c(N2CCCCS2(=O)=O)nc(C(=O)NCc2ccc(F)cc2)c(O)c1=O`, for which the Potency entry in assay [1], in [2], in [3], in [4], in [5] and in assay [6] was “inactive” throughout. Also, the Potency result in assay [7], in assay [8], in assay [9], in assay [10], in [11] and in [12] was “inactive” each time.

In the case of `CC(C)(C(=O)c1cccnc1)c1cccnc1`, the Potency entry in assay [1], in [2] and in assay [3] was “inactive” throughout.

`Nc1nnc(-c2cccc(Cl)c2Cl)c(N)n1`: the Potency result in [1], in assay [2], in assay [3], in assay [4], in assay [5] and in assay [6] was “inactive” each time. Moreover, the Potency result in assay [7], in [8], in [9], in assay [10], in assay [11] and in assay [12] was “inactive” in each case. The Potency entry in [14] is “inactive”. The activity (max response) in assay [13] was 1.68% and 0.0596%.

For the compound `O=C(O)c1cccc(S(=O)(=O)N2CCc3ccccc3C2)c1`, the Potency entry in assay [1], in assay [2] and in [3] was “inactive” throughout.

The values above are taken from PubChem BioAssay (NCATS).
